Laboratory results: PMC12864922, “TDP-43 directly inhibits mRNA accumulation in neurites through modulation of mRNA stability”
Whole data set: some 9,900 sequences, median “r (bound/input frequency ratio)” near 0.7, cut for the highest 2% near 6.5. For the sample, the highest values were picked, then their nearest neighbours and some sequences at random.

B1: ENSMUSG00000031028.199|Tub (ssRNA)
RNA: GGGAGUUCUACAGUCCGACGAUCGCUUCGAUAUCCGCAUGCUAACCUGCUAGGGUCUAUUCUGCAUGUCCUUUCUCUUCCCAGUUCCAGAGAUGAAACCCCUCCGAGUUAAUGUAUAAGGUUGGAAACCUUUCAGUAGGGAAUCAGGCAGUUCCCUGUUGAAAGUUGUCUGAGUUUUUGCACACCAUUCUGAUCUGAUGUGGCCUGUGCCUGGCUCCUCUAUGAGGACUUCGAGCUGUGCACAGACCUUAGCAGGACCACUGCACACUUUGUGUCUGUGUGACAGGCAGCCCAAGGGUUCUGGCUCUUGCGGUCGCACUAGUGUGGAAUUCUCGGGUGUCAAGG
B2: ENSMUSG00000090935.60|Synj2bp (ssRNA)
RNA: GGGAGUUCUACAGUCCGACGAUCGCUUCGAUAUCCGCAUGCUAAUUACCUGCACCUGGAUAUGGGACAGUAGGCUUUUACACUGUUCUUGUGAAUAGGUUUGUAAGCUUCAAAGUCUGCUUUACUUUAUCUUCUGUUAUGAUUGCCUUUGUCAGCAUAGGCAGGAGUCCUUUAGGAUUUCUGCCUAUCAGUAAAAGAAGUAUGUAACCCAAGUUCUACCUUCAGUGGAUUAAAGUUUCAUUAAGUGAAAAUGGAAAGAAAGUAGAAUUACUUGGUAAGAGGCCAAAUGAGGAUACAGAGGCUGCUCUUGCGGUCGCACUAGUGUGGAAUUCUCGGGUGUCAAGG
B3: ENSMUSG00000042529.476|Kcnj12 (ssRNA)
RNA: GGGAGUUCUACAGUCCGACGAUCGCUUCGAUAUCCGCAUGCUAAGAUGUAGGCAACAAGACUAGACCACAUUAAAUGCAUUUUGAUCUCUUUGAAUGCUACUGUGUUGAGAUGUGCGUCUCACUGGCCUCUGCCUGCCUCUCCCGCCUGCGGAGCACUUACACUUCCUGGGGCCCCUGCAGCUGGACCAUGUACAGGGCUCCCUGGGGCUUGUCCUCAGGGGCAGAGAAGGACAUGGUGGCAGCAGCACUGAGAACAGGAGCAUGGCCUCUCUCAGACCCCAGGGCAGUCAUUCAGUCUUUUCCUCUUGCGGUCGCACUAGUGUGGAAUUCUCGGGUGUCAAGG
B4: ENSMUSG00000058297.104|Spock2 (ssRNA)
RNA: GGGAGUUCUACAGUCCGACGAUCGCUUCGAUAUCCGCAUGCUAACCACGGUCUUGUGGUGAUGAGGCAGGACCUGUACACACAGCAAGGCUUACUAUCCGUCUCCUGACAUCCGAAGAGCUCGUCGCAGGUGUGUCUAAUGGCCCUUGGGCUGCACGUGGUUAAGCAUAGCUGUCUCUGUGGCCCAACACAAAGAGGUAAACUUACUUAAAACACAGGGGUUUUGUUGCUGUUUGUUUUUUGUUAGUUUGUUUGUUGAUAAUUGGAUUGAGGAGUUAAUCCUCUGUCACAAUGUCAAAAGCAUCUCUUGCGGUCGCACUAGUGUGGAAUUCUCGGGUGUCAAGG
B5: ENSMUSG00000043670.53|Diras1|229:234 (ssRNA)
RNA: GGGAGUUCUACAGUCCGACGAUCGCUUCGAUAUCCGCAUGCUACCUACAGUAAGGUUGGGCUCCAUCCCUGCCUCUUCACACCUCCAUAGCUUCAUCCUUUGCAGACCUCUCCCUCUAUAUCUCUUUGCUCCCCCACCCCCAUUCUAUCUGCACCCCACAACCACACACUGGAGGUUUGAUCCCUGUGGAUCUGAAAACAGGGACCUGGCUAAGGAACUGCUCAUCCCAGUCAGGCCCAGAGAGGUUACCUUGCCUCUCCAUCUCUGUCCCACACACCCCAGCCAUGCCCACUGUCCCUGUCCCUCUUGCGGUCGCACUAGUGUGGAAUUCUCGGGUGUCAAGG
B6: ENSMUSG00000029636.33|Wasf3|33:37;79:83 (ssRNA)
RNA: GGGAGUUCUACAGUCCGACGAUCGCUUCGAUAUCCGCAUGCUAUCCCUGUAGCUUUAGUCCCUUUUGUAUUAACACACACAUUUGCUUCUGCACAUCCUUCUGGAUUUGUUGAGUAUUUACACACAAAUACUUAAGUGCCACAGAACACAGCACACCGUGCUGCACACCAGGAAACUCGCAGUAUUAGUGCAUCACCCUGGAACAGCAUCUUGCUUCCCUCUCAGCCGUGAGAGUCCCCUCUCCUGUCCAUCCUGAUUUGGUGGGCUUGCCACGUAUCUGCGCAGCUGCCCCACGUCAGCUCUCUCUUGCGGUCGCACUAGUGUGGAAUUCUCGGGUGUCAAGG
B7: ENSMUSG00000004113.19|Cacna1b|119:123 (ssRNA)
RNA: GGGAGUUCUACAGUCCGACGAUCGCUUCGAUAUCCGCAUGCUAACCCUUACCUAGGGCAGCGUCUGGACAGUGAGGCCUCCGCCCACACCCUGCCUGAGGAUACACUCACCUUUGAAGAGGCAGUGGCCACCAACUCUGGCCGCUCCUCCAGGACUUCCUAACACACCUCCCUCACUUCCCAAUCCCACCCUCUCCGCCGUGUACCCAAUGGCUAUCACUGCACUUUGGGACUCAGCACUGGCGUCCGGGCGCGGCACAGCUACCACCACCCCGAUCAGGACCACUGGUGCUAGCUGCACCACCUCUUGCGGUCGCACUAGUGUGGAAUUCUCGGGUGUCAAGG
B8: ENSMUSG00000028439.140|Fam219a (ssRNA)
RNA: GGGAGUUCUACAGUCCGACGAUCGCUUCGAUAUCCGCAUGCUAUCAUCCCCACACCGCCCUGCCACCCCCAGUCUUCUGUCUAUUGGUUCCAGGCUGGAAGCAAGAGAUAAGGCUGGCCUCCUGUGCCCCAUUGCCAUUUCACCCUAGCUCAAAGUCCAGGAGCCAGGCUUCCAGAAAGGCUCUUCAAGAGCAAGCUUAAGGAAAUACAGUGAGCCAAGUGGCUGUAUGAUAUGGUAUGGUAUGGUAUGGUAUGGUAUGGUAUGGUAUGCACAUGUGUGUGCAUGUGUGUGUGCCUGUGUGUGCUCUUGCGGUCGCACUAGUGUGGAAUUCUCGGGUGUCAAGG
B9: ENSMUSG00000028439.147|Fam219a (ssRNA)
RNA: GGGAGUUCUACAGUCCGACGAUCGCUUCGAUAUCCGCAUGCUAGGUUCCAGGCUGGAAGCAAGAGAUAAGGCUGGCCUCCUGUGCCCCAUUGCCAUUUCACCCUAGCUCAAAGUCCAGGAGCCAGGCUUCCAGAAAGGCUCUUCAAGAGCAAGCUUAAGGAAAUACAGUGAGCCAAGUGGCUGUAUGAUAUGGUAUGGUAUGGUAUGGUAUGGUAUGGUAUGGUAUGCACAUGUGUGUGCAUGUGUGUGUGCCUGUGUGUGUGCGUGUGCGUGUGUGUAUGUGUGUGCGUGUGUGUGUGUGUGCUCUUGCGGUCGCACUAGUGUGGAAUUCUCGGGUGUCAAGG
B10: ENSMUSG00000028439.137|Fam219a (ssRNA)
RNA: GGGAGUUCUACAGUCCGACGAUCGCUUCGAUAUCCGCAUGCUAUGCAUCUGUCUCUCUGCCUCAUCCCCACACCGCCCUGCCACCCCCAGUCUUCUGUCUAUUGGUUCCAGGCUGGAAGCAAGAGAUAAGGCUGGCCUCCUGUGCCCCAUUGCCAUUUCACCCUAGCUCAAAGUCCAGGAGCCAGGCUUCCAGAAAGGCUCUUCAAGAGCAAGCUUAAGGAAAUACAGUGAGCCAAGUGGCUGUAUGAUAUGGUAUGGUAUGGUAUGGUAUGGUAUGGUAUGGUAUGCACAUGUGUGUGCAUGCUCUUGCGGUCGCACUAGUGUGGAAUUCUCGGGUGUCAAGG
B11: ENSMUSG00000028439.138|Fam219a (ssRNA)
RNA: GGGAGUUCUACAGUCCGACGAUCGCUUCGAUAUCCGCAUGCUAUGUCUCUCUGCCUCAUCCCCACACCGCCCUGCCACCCCCAGUCUUCUGUCUAUUGGUUCCAGGCUGGAAGCAAGAGAUAAGGCUGGCCUCCUGUGCCCCAUUGCCAUUUCACCCUAGCUCAAAGUCCAGGAGCCAGGCUUCCAGAAAGGCUCUUCAAGAGCAAGCUUAAGGAAAUACAGUGAGCCAAGUGGCUGUAUGAUAUGGUAUGGUAUGGUAUGGUAUGGUAUGGUAUGGUAUGCACAUGUGUGUGCAUGUGUGUGCUCUUGCGGUCGCACUAGUGUGGAAUUCUCGGGUGUCAAGG
B12: ENSMUSG00000028439.148|Fam219a (ssRNA)
RNA: GGGAGUUCUACAGUCCGACGAUCGCUUCGAUAUCCGCAUGCUAAGGCUGGAAGCAAGAGAUAAGGCUGGCCUCCUGUGCCCCAUUGCCAUUUCACCCUAGCUCAAAGUCCAGGAGCCAGGCUUCCAGAAAGGCUCUUCAAGAGCAAGCUUAAGGAAAUACAGUGAGCCAAGUGGCUGUAUGAUAUGGUAUGGUAUGGUAUGGUAUGGUAUGGUAUGGUAUGCACAUGUGUGUGCAUGUGUGUGUGCCUGUGUGUGUGCGUGUGCGUGUGUGUAUGUGUGUGCGUGUGUGUGUGUGUGUGUUGUCUCUUGCGGUCGCACUAGUGUGGAAUUCUCGGGUGUCAAGG
B13: ENSMUSG00000028439.141|Fam219a (ssRNA)
RNA: GGGAGUUCUACAGUCCGACGAUCGCUUCGAUAUCCGCAUGCUACCACACCGCCCUGCCACCCCCAGUCUUCUGUCUAUUGGUUCCAGGCUGGAAGCAAGAGAUAAGGCUGGCCUCCUGUGCCCCAUUGCCAUUUCACCCUAGCUCAAAGUCCAGGAGCCAGGCUUCCAGAAAGGCUCUUCAAGAGCAAGCUUAAGGAAAUACAGUGAGCCAAGUGGCUGUAUGAUAUGGUAUGGUAUGGUAUGGUAUGGUAUGGUAUGGUAUGCACAUGUGUGUGCAUGUGUGUGUGCCUGUGUGUGUGCGUGCUCUUGCGGUCGCACUAGUGUGGAAUUCUCGGGUGUCAAGG

biological target: TDP-43 (Homo sapiens, UniProt Q13148 1-414); test: RNA Bind-n-Seq with designed 260-mer pool; 25 mM Tris-HCl, 150 mM KCl, 3 mM MgCl2, BSA (printed 500 mg/mL), 20 units/mL SUPERase IN; pH not stated; 500 nM RNA pool, 1 h, 4 C; TDP-43 5, 50, 500 nM; high values mean tight binding; conditions: protein: recombinant; tags: SBP (GST cleaved off with PreScission; pGEX-GST-SBP)
How it was run: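 The incubation lasted 1 h at 4 °C and used 500 nM of an in vitro-transcribed 260-nt 3′ UTR oligo pool with recombinant SBP-tagged TDP-43 at 5, 50 or 500 nM immobilized on streptavidin beads. It took place in 25 mM Tris-HCl, 150 mM KCl, 3 mM MgCl2, BSA and SUPERase IN. Bound RNA was washed, eluted with biotin, converted to cDNA, PCR-amplified and sequenced to give R, each oligo's normalized abundance in the bound sample divided by that in input. Two independent protein batches provided the duplicates.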

TDP-43, sequence (Q13148 whole entry): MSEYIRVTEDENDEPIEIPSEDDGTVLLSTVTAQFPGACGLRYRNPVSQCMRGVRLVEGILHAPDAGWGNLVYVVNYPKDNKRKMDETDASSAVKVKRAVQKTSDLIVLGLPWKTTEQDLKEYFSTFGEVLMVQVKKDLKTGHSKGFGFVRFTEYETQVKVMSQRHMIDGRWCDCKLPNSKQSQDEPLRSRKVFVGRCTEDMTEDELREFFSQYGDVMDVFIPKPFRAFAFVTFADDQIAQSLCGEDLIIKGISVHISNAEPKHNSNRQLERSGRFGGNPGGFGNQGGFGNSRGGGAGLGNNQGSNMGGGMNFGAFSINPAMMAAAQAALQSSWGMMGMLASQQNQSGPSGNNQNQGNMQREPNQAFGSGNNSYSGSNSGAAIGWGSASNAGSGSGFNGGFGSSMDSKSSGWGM

Binder | binding signal
B1 | 1.55 R (bound/input frequency ratio)
B2 | 0.778 R (bound/input frequency ratio)
B3 | 0.564 R (bound/input frequency ratio)
B4 | 0.391 R (bound/input frequency ratio)
B5 | 2.98 R (bound/input frequency ratio)
B6 | 0.758 R (bound/input frequency ratio)
B7 | 1.6 R (bound/input frequency ratio)
B8 | 2.02 R (bound/input frequency ratio)
B9 | 7.43 R (bound/input frequency ratio)
B10 | 1.7 R (bound/input frequency ratio)
B11 | 1.6 R (bound/input frequency ratio)
B12 | 7.16 R (bound/input frequency ratio)
B13 | 3.58 R (bound/input frequency ratio)
